# Screens as filed in PubChem BioAssay.
# SENP7 inh = blocks the human protease SENP7; Q9BQF6; recombinant SENP7, Z-RLRGG-aminoluciferin luminescence, 40 min; inhibition, % at 5 µM; actives 1.5% (n = 330,000); AID 434973;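 active = inhibition above about 50% at the single test dose, limit read from the data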;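 also: plate controls were DMSO with enzyme for no effect and no enzyme buffer wells for full effect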
# SENP6 block = SENP6 protease inhibition; Q9GZR1; Recombinant SENP6 catalytic domain, aminoluciferin luminescence; inhibition, % at 10 µM; actives 1.8% (n = 330,000); AID 2599;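 active = inhibition above about 50% at the single tested dose, limit read from the data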;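 also: plate controls were DMSO wells with enzyme for no effect and DMSO wells lacking enzyme for full effect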
# Target sequence (Q9GZR1 628-1112 limits assumed): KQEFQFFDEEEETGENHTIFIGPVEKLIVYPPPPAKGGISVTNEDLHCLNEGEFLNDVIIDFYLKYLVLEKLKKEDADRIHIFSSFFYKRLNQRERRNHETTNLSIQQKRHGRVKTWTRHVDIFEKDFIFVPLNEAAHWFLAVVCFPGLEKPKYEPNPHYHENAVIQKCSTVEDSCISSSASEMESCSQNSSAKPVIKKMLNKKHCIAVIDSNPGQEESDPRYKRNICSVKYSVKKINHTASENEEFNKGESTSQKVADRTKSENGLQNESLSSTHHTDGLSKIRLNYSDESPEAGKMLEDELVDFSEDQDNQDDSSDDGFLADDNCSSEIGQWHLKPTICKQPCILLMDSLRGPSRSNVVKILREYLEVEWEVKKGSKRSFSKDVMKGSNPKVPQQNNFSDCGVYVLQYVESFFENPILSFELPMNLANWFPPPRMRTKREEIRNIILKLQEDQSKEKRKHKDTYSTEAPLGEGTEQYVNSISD
# SENP8 block-1 = SENP8 protease inhibition; Q96LD8; purified SENP8, Z-RLRGG-aminoluciferin cleavage, luminescence; inhibition, % at 10 µM; actives 1.2% (n = 330,000); AID 2540; in the data active = inhibition above about 50%
# SENP8 block-2 = SENP8 (human) protease inhibition. Q96LD8. recombinant SENP8, Nedd8 substrate fluorescence. inhibition, % at 20 µM. actives 0.64% (n = 360,000). AID 602440; in the data active = inhibition mostly above about 40%, no sharp cut-off; inactive = mostly below about 27%
# TRAIL sens C8 = caspase-8 TRAIL sensitization; NB7+C8 cells + TRAIL, ATPlite viability luminescence; inhibition (viability loss, TRAIL sensitization), % at 10 µM; actives 1% (n = 360,000);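 active = compounds causing at least 50% loss of cell viability in the single-dose screen, relative to plate controls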
# PPC-1+TRAIL kill = kills PPC-1 cancer cells in the presence of TRAIL; cell killing (% activity), % at 4 µM or 5 µM; actives 0.41% (n = 220,000); PPC-1 cells + TRAIL, ATPLite viability luminescence;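 active = cell killing above 50% in the first pass at 4 µM, then a duplicate retest at 5 µM averaging 50% or more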;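 also: plate controls were cells with TRAIL plus DMSO for no effect and medium-only wells lacking cells for full effect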
# SENP8 confirm = confirmation of human SENP8 protease inhibitors. shares compounds with SENP7 inh. actives 40% (n = 6,200). Recombinant SENP8, Z-RLRGG-aminoluciferin luminescence, 60 min. inhibition, % at 12.5 µM;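 active = mean inhibition across replicates above about 50%, limit read from the data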
# SENP6 confirm = human SENP6 inhibition, confirmed. shares compounds with SENP7 inh. recombinant SENP6, Z-RLRGG-aminoluciferin luminescence. inhibition, % at 12.5 µM. actives 58% (n = 6,200). AID 488915
# SENP7 confirm = confirmation of human SENP7 protease inhibitors; actives 69% (n = 6,200); shares compounds with SENP7 inh; AID 488917; recombinant SENP7, Z-RLRGG-aminoluciferin luminescence, 40 min; inhibition, % at 12.5 µM
# Casp3 select = selectivity test for SENP inhibitors: human caspase-3 inhibition. shares compounds with SENP7 inh. purified caspase-3, Z-DEVD-aminoluciferin luminescence, 60 min. inhibition, % at 12.5 µM. actives 60% (n = 6,200). AID 488918;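 active = mean inhibition above about 50%, limit read from the data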;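 also: plate controls were enzyme with DMSO for no effect and wells without caspase-3 for full effect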
# SENP luc ctr = counter-screen for SENP inhibitors: luminescence interference; shares compounds with SENP7 inh; Pre-incubated SENP8/Z-RLRGG-aminoluciferin, luciferase luminescence interference; inhibition, % at 12.5 µM; actives 39% (n = 6,200);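 active = mean inhibition above about 50% when retested at one dose, limit read from the data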;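 also: plate controls were DMSO wells with completed reaction for no effect and substrate without enzyme for full effect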
# Starred values were filed as active, the others as inactive; . = no result shown. This is a sample that favours compounds with a hit; in the whole collection about 3% have one here.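 The calls were made as follows, unless noted: active = mean inhibition above about 50% in the one-dose retest (limit read from the data); inactive = the rest.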
SMILES,SENP7 inh,SENP6 block,SENP8 block-1,SENP8 block-2,TRAIL sens C8,PPC-1+TRAIL kill,SENP8 confirm,SENP6 confirm,SENP7 confirm,Casp3 select,SENP luc ctr
O=C(c1ccc(N2CCCCC2)c([N+](=O)[O-])c1)N1CCOCC1,-1.0,2.0,-5.2,34.0,-11.9,-2.4,.,.,.,.,.
O=C(O)c1ccc(NS(=O)(=O)c2ccc3c(c2)C(=O)c2ccccc2C3=O)cc1,-2.9,5.7,-4.8,22.5,0.9,1.3,.,.,.,.,.
c1ccc2c(C3=NNC(=NC4CC4)SC3)c[nH]c2c1,29.8,62.6*,36.4,-7.2,33.8,18.9,48.4,45.3,80.9*,80.5*,66.9*
CC(C)(C)c1ccc(/C=C/C(=O)Nc2nncs2)cc1,79.4*,46.8,28.2,4.4,31.1,28.2,24.8,25.2,5.1,18.2,13.3
CC(=O)N(/N=C1\Sc2ccccc2C1=O)c1ccccc1C,63.4*,86.9*,89.6*,-7.0,25.1,28.8,15.2,82.0*,35.8,4.9,7.5
CC(=O)N(/N=C1\Sc2ccccc2C1=O)c1ccc(C)cc1C,69.7*,87.0*,83.4*,-52.9,40.5,25.1,6.0,65.3*,37.6,15.3,-1.4
C/C(=N\NC(=O)c1ccc(O)cc1)c1ccc2c(c1)OCCO2,2.6,-8.9,-1.1,6.8,0.1,.,.,.,.,.,.
COc1ccc(OC)c(S(=O)(=O)NCCCN2CCOCC2)c1,-0.8,-0.1,-8.6,7.7,3.1,.,.,.,.,.,.
COc1ccc(C)cc1Nc1n[n+](-c2ccccc2)c(-c2ccc(SC)cc2)s1,13.9,68.9*,60.2*,-10.7,31.1,.,4.6,66.3*,89.0*,77.9*,70.3*
Clc1ccc(-c2cn3cc(Cl)ccc3n2)cc1,93.4*,82.4*,69.2*,-181.5,41.1,.,27.2,42.3,45.4,40.1,14.9
OC1(c2ccc3c(c2)OCO3)CCN(Cc2ccc(F)cc2)CC1,4.1,-8.7,-0.6,20.2,0.9,1.4,.,.,.,.,.
CC1O[C@@H](OC2C(O)C(O)C(CO)O[C@H]2OC2C[C@]3(C)C(CC(O)C4[C@@H]([C@]5(C)CC[C@@H](C(C)(C)O)O5)CC[C@]43C)[C@@]3(C)CCC(O)C(C)(C)C23)C(O)C(O)C1O (some centres undefined),4.0,-2.7,8.7,13.8,-10.6,.,.,.,.,.,.
CCOC(=O)c1[nH]c2ccc(OC)cc2c1NC(=O)/C=C/c1ccc2c(c1)OCO2,3.4,1.2,2.9,12.7,3.1,17.2,.,.,.,.,.
COc1cc(=O)[nH]c(SCC(=O)Nc2nc3c(s2)CCCC3)n1,1.4,-5.0,6.3,2.4,-1.9,.,.,.,.,.,.
O=C(COC(=O)c1ccco1)NCc1ccc2c(c1)OCO2,5.5,57.8*,-2.6,9.9,4.8,6.2,-4.4,-6.2,-8.1,1.5,-2.9
CC(=Nc1ccc(C)cc1)c1sc2ccccc2c1O,95.5*,94.0*,90.1*,-52.9,62.4*,43.3,94.6*,95.8*,100.6*,85.0*,48.1
O=[N+]([O-])c1ccccc1C=NNc1ccccc1,.,.,.,36.3,-4.7,.,.,.,.,.,.
COc1ccc(N2Cc3ccccc3C2=O)cc1,92.8*,87.1*,77.9*,-82.6,67.0*,.,86.0*,87.0*,98.0*,94.4*,81.6*
O=C(O)c1cc(C2CC2)nn1-c1ccccc1,-5.5,-12.5,-11.3,14.0,5.0,-11.8,.,.,.,.,.
Clc1ccc2nc(N3CCCCC3)[nH]c2c1,52.2*,58.6*,27.0,12.9,47.7,28.6,47.7,46.8,80.1*,71.6*,58.8*
Cc1cc(S(=O)(=O)N2CCCC2)ccc1OCC(=O)N1CCCCC1,-1.6,4.2,5.9,8.7,-1.5,.,.,.,.,.,.
